The nature of test [1]: qHTS Assay for Identifying Gametocytocidal Compounds (AID 743244). Also: potency is read from the fitted curve at half-maximal effect.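 As to max response: % is scaled to controls: 0 for no effect and ±100 for the full control effect; actives lower the fluorescent signal which means gametocytes are killed.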 The conditions noted are these: P. falciparum 3D7 stage III-V gametocytes, alamarBlue, 72 h; max response: stronger effect = lower value. The method, boiled down:
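3D7 gametocytes, stages III–V, 20,000/well; cpd 72 h, 37 °C/5% CO2; + alamarBlue 24 h; fluor. Ex 525/Em 598.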
Background: qHTS replaces the single test concentration by a dilution series.

The nature of test [2]: qHTS assay for measurement of the activity of small molecule inhibitors on Zika virus induced Caspase-3 activity in human iPSC derived neural progenitor cells (hNPCs) (AID 1224857). Also: % of control where 0% means no effect; nearly all actives have a fitted effect of over 65% in size. In short, it runs like this: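 Cells were plated at 350 per well and grown 16 to 20 hours. Compound pretreatment lasted one hour, after which ZIKV (2 FFU/cell) was added for 6 hours. Percent inhibition was normalized between uninfected and infected controls.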

Test [3] is described as follows: qHTS assay for measurement of the activity of small molecule inhibitors on Zika virus induced Caspase-3 activity in human astrocytoma cells (AID 1224859).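 Also: plate controls were ZIKV-infected untreated cells for no effect and uninfected cells for full effect.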 The method, boiled down:
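Percent inhibition of virus-induced caspase-3/7 signal is calculated against uninfected and ZIKV-infected control cells. Cells are SNB-19, infected at 2 FFU/cell for 6 h after 1 h compound exposure.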

A short description of test [4]: qHTS assay to identify small molecule inhibitors of chordoma cells - UCH-1 (AID 1259355). Also: nearly all actives have a fitted effect of over 55% in size. Also: potency is read from the fitted curve at half-maximal effect. In short, it runs like this: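 800 cells/well, overnight attach; compounds pinned at 15 concs, then auranofin/camptothecin/doxorubicin/rubitecan/topotecan combo added; 48hr 37 C, 5% CO2; CellTiter-Glo, 30min RT, luminescence.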
Test [5] in a line: qHTS assay to identify small molecule inhibitors of chordoma cells - UCH-2 (AID 1259356). Also: % is scaled to controls: 0 for no effect and ±100 for the full control effect.
Test [6] is described as follows: P-glycoprotein substrates identified in KB-3-1 adenocarcinoma cell line, qHTS therapeutic library screen (AID 1346986). Also: nearly all actives have a fitted effect of over 60% in size. The conditions noted are these: KB-3-1 parental cells viability, CellTiter-Glo, 72 h; at 44.5 µM (top of the series) unless noted. In short, it runs like this:
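Dose-response cytotoxicity, KB-3-1 vs P-gp-high KB-8-5-11, no colchicine in assay medium. Read: CellTiter-Glo at 72 h.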

Test [7] can be described thus: qHTS profiling for inhibitors of Plasmodium falciparum (3D7) proliferation (AID 743322; call rule not given here;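 also: infected erythrocytes exposed to compound for 72 h before lysis; 100% = DMSO vehicle wells and 0% = 0.29 µM artemisinin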). The conditions noted are these: P. falciparum 3D7 proliferation; at 28.7 µM (top of the series) unless noted. In short, it runs like this:
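Parasite DNA was quantified by SYBR Green I fluorescence (ex 485, em 535 nm) after overnight lysis in saponin/Triton buffer at room temperature. Cultures at 0.3% parasitemia and 2.5% hematocrit were first exposed to compound for 72 h at 37 C; signals were normalised to artemisinin (0.29 uM) and vehicle wells.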

A short description of test [8]: qHTS profiling for inhibitors of Plasmodium falciparum (DD2) proliferation (AID 743323; call rule not given here). The conditions noted are these: lower = more inhibition; at 28.7 µM (top of the series) unless noted. In short, it runs like this:
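1536-well qHTS; infected RBCs 0.3% parasitemia/2.5% Hct final; cpd 72 h 37 C 5% CO2; lysis buffer + SYBR Green I, o/n RT dark; FI 485/535; norm. to 0.29 uM artemisinin and DMSO, plate-stack corrected.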

A short description of test [9]: qHTS profiling for inhibitors of Plasmodium falciparum (HB3) proliferation (AID 743324).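 Also: 100% = DMSO vehicle wells and 0% = artemisinin-treated control wells.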 The settings on record: Plasmodium falciparum HB3 blood-stage proliferation; at 28.7 µM (top of the series) unless noted. The method, boiled down: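 SYBR Green fluorescence (485 ex/535 em) of lysed cultures, incubated overnight at room temperature in the dark, quantifies parasite DNA. Infected erythrocytes at 0.3% parasitemia and 2.5% hematocrit were exposed 72 h; values normalized to DMSO and 0.29 uM artemisinin controls.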

The nature of test [10]: Identifying Small Molecule Inhibitors of Pancreatic Cancer Stem Cells (A278, Adherent) (AID 1259361).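 Also: viability read after 48 h compound exposure; nearly all actives have a fitted effect of over 35% in size.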 In short, it runs like this: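 Adherent (2D) versus sphere (3D) formats; spheres generated 14 d in SCM beforehand. Compound transferred by pin tool after 4 h, 48 h incubation, CellTiter-Glo endpoint.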
The nature of test [11]: Identifying Small Molecule Inhibitors of Pancreatic Cancer Stem Cells (Panc1, Adherent) (AID 1259362). Also: potency is read from the fitted curve at half-maximal effect. The conditions noted are these: Potency: viability. In short, it runs like this:
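Viability is scored by CellTiter-Glo luminescence 48 h after dosing, expressed as percent activity against vehicle and no-cell references. Spheroid formats rely on cells cultured 14 days in stem cell media beforehand.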

Test [12] is described as follows: qHTS assay for cell viability of HEK293 cells (AID 743288). Also: % is scaled to controls: 0 for no effect and ±100 for the full control effect; nearly all actives have a fitted effect of over 50% in size. The settings on record: ATP luminescence (CellTiter-Glo), 18 h, stronger effect = lower value. In short, it runs like this: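 Steps: plate 2,000 parental HEK293 cells per well; incubate ≥5 h, 37 C; add compounds in DMSO; incubate 18 h, 37 C; add CellTiter-Glo; wait 30 min at room temperature; read luminescence.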

Test [13] is described as follows: qHTS assay for cell viability of the p53RE-bla HCT-116 cell line (AID 743292). Also: % is scaled to controls: 0 for no effect and ±100 for the full control effect; nearly all actives have a fitted effect of over 55% in size. In short, it runs like this:
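After plating at 4,000 cells per well and a 5 h rest at 37 C, HCT-116 cells carrying p53RE-bla received test chemicals in DMSO. Sixteen hours later at 37 C, CellTiter-Glo was added and luminescence recorded following 30 min at room temperature.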

Where “and” joins values, the source holds several entries; their conditions need not be identical. Identical values can stand only once. Records with an inconclusive call do not appear. Calls of active or inactive are those of the source. Unless noted, calls follow the shape of the dose curve; as a rule, active = well fitted curve in the direction sought with a large enough effect; inconclusive = small, poorly fitted or top-dose-only effect, or another doubt; inactive = no such curve, though single readings can be large; an effect the other way counts as inactive or inconclusive.

`CCCCOc1cc(C(=O)OCCN(CC)CC)ccc1N`: in test [1], the max response is 9.75% (inactive). For the same compound, the compound was classed as inactive in [2], in [3] and in [5]. In addition, in test [4], the Potency result is “inactive”.
As for `N[C@H](C(=O)O)c1ccc(O)cc1`, the max response in [1] is -1.91% (inactive). For the same compound, the result in [2], in [3] and in test [5] was inactive. The Potency result in [4] is “inactive”.
As for `CC(CN(C)C)CN1c2ccccc2CCc2ccccc21` (stereo not drawn), in [1], the max response was 4.34% (inactive). For the same compound, the compound was classed as inactive in [2], in test [3] and in test [5].
Turning to `CC(=O)Oc1ccc(C2(c3ccc(OC(C)=O)cc3)C(=O)Nc3ccccc32)cc1`, the max response in [1] was -4.55% (inactive) and 20.8% (inactive). The compound was classed as inactive in test [2] and in test [3]. Moreover, the Potency in test [4] is 3.55 µM (active) and 3.98 µM (active).
With `CC(C(O)c1ccc(O)cc1)N1CCC(Cc2ccccc2)CC1` (stereo not drawn), the Potency in [1] was 2.82 µM (active). Moreover, the call in test [2], in [3] and in test [5] was inactive. In addition, the outcome in test [6] was “inactive [at 17.4 µM]”.
Regarding `O=C1Nc2ccc(Cl)cc2[C@@](C#CC2CC2)(C(F)(F)F)O1`, the remaining parasite growth % (stronger effect = lower value) in test [7] worked out at 6.68% [at 57.5 µM]. In test [8], this compound showed an activity, percent of control of 22.7% [at 57.5 µM]. This compound gave a remaining proliferation (% of control), lower = more inhibition in [9] of 11.8% [at 57.5 µM]. In test [10], the IC50 (viability decrease) was 48.1 µM (active). For the same compound, the Potency in test [11] is 48.1 µM (active).
`CN(C)CC[C@@H](c1ccc(Cl)cc1)c1ccccn1` registered a remaining parasite growth % (stronger effect = lower value) in test [7] of 85.4%. Besides, the activity, percent of control in test [8] worked out at 44.8%.
On to `NC(N)=NCCC[C@H](N)C(=O)O`, for which the max response in [1] is -1.84% (inactive) and -1.95% (inactive). Further, the compound was classed as inactive in test [2].
With `CC12CCC(CC1)C(C)(C)O2`, the figures for the max response in test [1] and in test [12] were 7.91% (inactive) and 4.94% (inactive), respectively. Moreover, the Potency result in test [13] and in [4] was “inactive” each time. Further, the result in test [2] and in test [5] was inactive.
For `O=C(CCCN1CCN(c2ccccn2)CC1)c1ccc(F)cc1`, the max response in test [1] is 11.2% (inactive). For the same compound, the call in test [2] and in test [5] was inactive. For the same compound, in test [4], the Potency entry was “inactive”.
For `CNCCC(Oc1ccc(C(F)(F)F)cc1)c1ccccc1` (stereo not drawn), the compound was called inactive in test [2] and in [5].
For `CCCc1c(OCCCCc2nn[nH]n2)ccc(C(C)=O)c1O`, the max response in test [1] is -10.5% (inactive); in [12] it was -7.07% (inactive). Moreover, the Potency result in test [13] and in [4] was “inactive” in each case. Moreover, the call in test [2] and in test [5] was inactive.
Consider `CSc1ccc2c(c1)C(N1CCN(C)CC1)Cc1ccccc1S2` (stereo not drawn), for which the Potency in test [1] is 12.6 µM (active). Moreover, the compound was classed as inactive in test [2] and in [5].
In the case of `C[C@H]1O[C@@H](n2cc(F)c(=O)[nH]c2=O)[C@H](O)[C@@H]1O`, the max response in test [1] was 0.485% (inactive). The outcome in [2] and in [5] was inactive. For the same compound, the Potency result in test [4] is “inactive”.
Regarding `NCCNCCNCCN`, the max response in [1] is -8.14% (inactive); in [12] it was -5.67% (inactive). In addition, the Potency entry in test [13] and in [4] was “inactive” in each case. In addition, the result in test [2] and in [5] was inactive.
As for `O=c1cc[nH]c(=O)[nH]1`, in test [1], the max response is 17% (inactive). The compound was classed as inactive in [3] and in [5]. Moreover, the Potency entry in [4] is “inactive”.
For `CC(C)(C)C(=O)NCCCC(=O)O`, the max response in test [1] was 2.51% (inactive). Also, the call in test [3] and in test [5] was inactive. Besides, in test [4], the Potency entry is “inactive”.
Regarding `Nc1cc(=O)[nH]c(N)n1`, the max response in [1] is -11.1% (inactive) and 4.42% (inactive). The result in test [2] was inactive.
With `C[C@@H]1C[C@H]2[C@@H]3C[C@H](F)C4=CC(=O)C=C[C@]4(C)[C@@]3(F)[C@@H](O)C[C@]2(C)[C@@]1(O)C(=O)CO`, in test [1], the max response was 2.1% (inactive). Besides, the compound was called inactive in [2], in [5] and in [6].
Consider `CCN(CC)CCSC(=O)C(c1ccccc1)c1ccccc1`, for which, in test [1], the max response is -11.9% (inactive). In addition, the compound was called inactive in test [2] and in [5]. The Potency entry in test [4] was “inactive”.
Take `CC1(C)CO[C@@H](CC(=O)O)CN1`: the max response in test [1] was 28.1% (inactive). Besides, the result in [3] and in test [5] was inactive. Also, the Potency result in [4] is “inactive”.
As to `CCOc1nc2cccc(C(=O)O)c2n1Cc1ccc(-c2ccccc2-c2nn[nH]n2)cc1`, in test [1], the max response was 5.7% (inactive). Also, the outcome in test [2] and in test [5] was inactive. Besides, the Potency entry in test [4] was “inactive”.
`CCCCCCCCCCCCOS(=O)(=O)O`: the max response in test [1] is 14.3% (inactive); in [12], -2.66% (inactive) [middle of 4 runs]. Further, the Potency result in test [13] and in test [4] was “inactive” each time. The compound was classed as inactive in [2] and in test [5].
In the case of `N[C@@H](CSSC[C@H](N)C(=O)O)C(=O)O`, the max response in [1] is 13.6% (inactive). Moreover, the activity change, negative = inhibition in test [2] is -8.71% [at 0.568 µM] (inactive). In addition, the result in test [5] was inactive.

The record behind these values is PubChem BioAssay (NCATS).
